# Assay results as given in PubChem BioAssay (EPA / NIEHS).
# Several values for one entry are separate records, joined by “and”; a condition that tells them apart may be missing. Identical values can stand only once. Records with an inconclusive call do not appear. Activity calls are given as the source filed them. The calls were made as follows, unless noted: active = hit-call score of the fitted dose curve at least 0.9, where 1 is the maximum; inactive = score below 0.9.
# What was measured:
# [1] = CCTE_Shafer_MEA_acute_LDH: CCTE's Lactate Dehydrogenase Assay for Cytotoxicity in the Neural Acute Assay, Shafer Lab (AID 2284086; active = hit-call score of the fitted dose curve at least 0.9, where 1 is the maximum;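 also: active means LDH release rises above DMSO vehicle level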)
# Method in brief: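 LDH absorbance at 490 nm in medium taken right after 40-min compound exposure; rat primary cortical neuron networks on MEA plates, days post-plating 13 or 15. Increase over DMSO baseline scored as cytotoxicity.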
# [2] = CCTE_Shafer_MEA_acute_AB: CCTE's Alamar Blue Assay for Cytotoxicity in the Neural Acute Assay, Shafer Lab (AID 2284069; active = hit-call score of the fitted dose curve at least 0.9, where 1 is the maximum;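 also: active compounds lower the viability signal compared with DMSO wells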)
# Method in brief: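 Read-out: resazurin fluorescence (ex 544, em 590 nm) after CTB reagent at 1:6 dilution in fresh media. Cells: primary rat cortical neuron networks, DIV 13 or 15, chemically exposed on MEA plates; DMSO as negative control/baseline.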
# [3] = CCTE_Shafer_MEA_dev_per_network_spike_spike_percent: CCTE's Neural Network Formation Assay for Percent of Spikes in a Network Spike, Shafer Lab (AID 2284054)
# Method in brief: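 Metric: fraction of spikes falling in a 0.05 s window at network-spike peaks. Recordings were made on days 5, 7, 9 and 12 and collapsed by trapezoidal AUC. Cultures were rat cortical neurons on MEA plates, dosed continuously from plating, re-dosed at media changes.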
# [4] = CCTE_Shafer_MEA_dev_LDH: CCTE's Lactate Dehydrogenase Assay for Cytotoxicity in the Neural Network Formation Assay, Shafer Lab (AID 2284068; active = hit-call score of the fitted dose curve at least 0.9, where 1 is the maximum;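 also: exposure for twelve days from plating with re-dosing on DIV 5 and 9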)
# Method in brief: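 Rat cortical primary neurons, MEA culture; dosing day 0–12, full medium plus compound exchange DIV 5, 9. Read-out: LDH enzyme activity, spectrophotometric. DMSO = negative control/baseline; signal loss → cytotoxicity.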
# [5] = CCTE_Shafer_MEA_dev_AB: CCTE's Alamar Blue Assay for Cytotoxicity in the Neural Network Formation Assay, Shafer Lab (AID 2284083; active = hit-call score of the fitted dose curve at least 0.9, where 1 is the maximum;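 also: resazurin reduction fluorescence as viability of cultured neurons; twelve days of exposure from plating with re-dosing on DIV 5 and 9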)
# Method in brief: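 Rat cortical primary cultures, 1.5 x 10^5 cells/well on MEA; continuous compound exposure over 12 days of network development, re-dosed with full medium change DIV 5 and 9. Alamar Blue fluorescence; loss of signal = cytotoxicity vs DMSO baseline.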
# [6] = CCTE_Shafer_MEA_dev_mutual_information_norm: CCTE's Neural Network Formation Assay for Mutual Information Normalization, Shafer Lab (AID 2284091);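 as to AC50: mutual information between electrodes summarised as area under curve across four recording days; potency is for a decrease in mutual information relative to DMSO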
# Method in brief: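 Shared information across electrodes, tracked on days 5, 7, 9 and 12 of network development and collapsed as trapezoidal area under the curve. Rat cortical cultures were treated continuously from plating, with treatment renewed at feeds on DIV 5 and 9; DMSO baseline, negative-direction fit.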
# [7] = CCTE_Shafer_MEA_dev_correlation_coefficient_mean: CCTE's Neural Network Formation Assay for Mean Correlation Coefficient, Shafer Lab (AID 2284093);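 as to AC50: well mean pairwise spike train correlation integrated as AUC over recording days 5 to 12; potency fitted for loss of correlation relative to DMSO vehicle wells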
# Method in brief: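 Rat cortical cultures, 1.5 x 10^5 cells/well, dosed from day 0 for 12 days. Spontaneous spikes recorded DIV 5/7/9/12; electrode-pair correlation coefficients averaged, AUC taken. Fit in loss direction vs DMSO.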
# DIO3 (gene 1735) = test: CCTE_GLTED_hDIO3: CCTE's human Deiodinase 3 (DIO3) Inhibition Assay, Great Lakes Toxicology and Ecology Division (GLTED) Lab (AID 2284055; active = hit-call score of the fitted dose curve at least 0.9, where 1 is the maximum;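 also: potency is for inhibition seen as loss of released iodide signal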)
# Method in brief: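 hDIO3 (adenovirus-expressed) + test chemical, 3 h incubation; free iodide quantified by Sandell-Kolthoff reaction, absorbance read-out. DMSO negative control, n=3.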
# [8] = TAMU_PeakParms_SingleDonor1434_Chronotropy: Texas A&M University (TAMU) 1.5-hr Human Induced Pluripotent Stem Cell (iPSC)-derived Cardiomyocytes Calcium (Ca+2) Flux Assay for Cardiotoxicity: Chronotropy (changes in peak frequency) (AID 2284217); details: actives raise or lower the signal
# Method in brief: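 iPSC-CMs, donor 1434; 4 conc (0.2–100 uM), 0.5% v/v DMSO, 90 min, 37C/5% CO2; Ca2+ flux fluorescence → peak.freq.avg; peak.freq.avg = 0 dropped; bidirectional fit vs DMSO; EC05 POD.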
# [9] = CCTE_Mundy_HCI_Cortical_Synap_Neur_Matur_NeuriteSpotCountPerNeuriteLength: CCTE's Synaptogenesis and Neurite Maturation Assay in rat cortical cells for Neurite Spot Count per Neurite Length, Mundy Lab (AID 2284210)
# Method in brief: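 Synaptophysin spots per unit neurite length, measured by automated imaging of MAP2/synaptophysin/Hoechst-stained neurons. Cultures from rat cortex received chemical at DIV 7 with media change through DIV 12; glial growth arrested by AraC at DIV 5; DMSO baseline.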
# [10] = CCTE_Mundy_HCI_Cortical_Synap_Neur_Matur_BPCount: CCTE's Synaptogenesis and Neurite Maturation Assay in rat cortical cells for Branch Point Count, Mundy Lab (AID 2284211)
# Method in brief: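 In this multiplexed morphology assay, cortical cells from rat receive chemicals at DIV 7 and are fixed at DIV 12, then immunostained and imaged; branch points are counted, with DMSO as baseline.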
# [11] = CCTE_Mundy_HCI_Cortical_NOG_NeuriteCount: CCTE's Neurite Outgrowth Assay in rat cortical cells for Neurite Count, Mundy Lab (AID 2284212);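 also: cells fixed about two days after chemical exposure began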
# Method in brief: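 Rat cortical primary cells; compound added 2 h post-plating, 1/10 dilution of working solution. Anti-betaIII-tubulin/AF488 ICC; ArrayScan neurite count vs DMSO.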
# [12] = CCTE_Mundy_HCI_Cortical_NOG_NeuriteLength: CCTE's Neurite Outgrowth Assay in rat cortical cells for Neurite Length, Mundy Lab (AID 2284213);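 as to AC50: neurites imaged about 48 to 50 h after chemical exposure began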
# Method in brief: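 First, rat primary cortical cells were plated and, 2 h later, given test chemical as a 1/10 dilution. Finally, βIII-tubulin immunostaining enabled automated imaging of neurite length.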
# [13] = CCTE_Mundy_HCI_Cortical_Synap_Neur_Matur_NeuriteLength: CCTE's Synaptogenesis and Neurite Maturation Assay in rat cortical cells for Neurite Length, Mundy Lab (AID 2284214)
# Method in brief: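 Read-out: high-content imaging of MAP2-labelled neurites, with synaptophysin and Hoechst co-stain, in rat cortical cultures fixed at DIV 12. Activity fitted in positive direction relative to DMSO baseline.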
# [14] = CCTE_Mundy_HCI_Cortical_Synap_Neur_Matur_NeuriteSpotCountPerNeuron: CCTE's Synaptogenesis and Neurite Maturation Assay in rat cortical cells for Neurite Spot Count per Neuron Count, Mundy Lab (AID 2284215)
# Method in brief: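 Rat primary cortical cultures given AraC at DIV 5, dosed from DIV 7 to DIV 12 with media change. Fixed, stained for MAP2, synaptophysin and Hoechst; neurite-associated synaptophysin puncta per neuron quantified by high-content imaging versus DMSO.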
# [15] = CCTE_Mundy_HCI_Cortical_Synap_Neur_Matur_SynapseCount: CCTE's Synaptogenesis and Neurite Maturation Assay in rat cortical cells for Synapse Count, Mundy Lab (AID 2284218)
# Method in brief: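 Read-out: synapse number per neuron, automated high-content imaging of fixed cells immunostained for MAP2 and synaptophysin plus Hoechst nuclei. Rat primary cortical cultures, AraC at DIV 5, chemical dosing DIV 7–12. Positive-direction fit relative to DMSO.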
# [16] = UKN2_HCS_IMR90_neural_migration: University of Konstanz (UKN) Leist Lab Neural Crest Cell Migration Assay in human induced IMR90 Pluripotent Stem Cells (UKN2) (AID 2284204); details: actives raise or lower the signal
# Method in brief: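 High-content imaging of calcein-AM and Hoechst stained cells quantifies migration into a stopper-defined gap after 24 h compound exposure. Neural crest cells from IMR90 iPSC migrated 24 h in EGF/FGF N2-S medium before dosing; DMSO baseline.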
# [17] = IUF_NPC1b_proliferation_BrdU_72hr: Leibniz Research Institute for Environmental Medicine (IUF) 72-hour Neural Progenitor Cell Bromodeoxyuridine (BrdU) Proliferation Assay (NPC1b) (AID 2284207)
# Method in brief: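 Human fetal cortex-derived (GW 16-19) neural progenitor spheres, 0.25-0.35 mm, one per well in EGF/FGF proliferation medium, exposed to compound for 72 h at 37C, pH 7.2-7.6. BrdU incorporation over the final 16 h read by luminescence ELISA, relative to DMSO.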
# [18] = IUF_NPC1a_proliferation_area_72hr: Leibniz Research Institute for Environmental Medicine (IUF) 72-hour Neural Progenitor Cell Proliferation Area Assay (NPC1a) (AID 2284208)
# Method in brief: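 Single 0.25–0.35 mm human fetal neural progenitor spheres in proliferation medium with EGF and FGF, exposed 72 h from plating without renewal at 37C, pH 7.2-7.6. Sphere area growth measured by automated phase-contrast imaging, relative to DMSO.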
# [19] = IUF_NPC1_viability_72hr: Viability Assessment at 72 hours in the Leibniz Research Institute for Environmental Medicine (IUF) Neural Progenitor Cell Proliferation Assay (NPC1) (AID 2284209)
# Method in brief: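 Alamar blue fluorescence (RFU) after 72 h exposure, normalized to DMSO baseline. hNPC spheres from GW 16-19 fetal cortex, single sphere per well in growth-factor medium; no compound renewal.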
smiles,measurement,setting,value
CCC(C)c1cc([N+](=O)[O-])cc([N+](=O)[O-])c1O (stereo unspecified),outcome,[1],inactive
CCCN(CCC)N=O,outcome,[2],inactive
same,outcome,[1],inactive
Clc1ccc(C(c2ccccc2Cl)C(Cl)(Cl)Cl)cc1 (stereo unspecified),AC50,[3],0.708 µM (active)
same,AC50,[4],2.38 µM (active)
same,AC50,[5],6.13 µM (active)
same,AC50,[6],11.3 nM (active)
same,AC50,[7],0.199 µM (active)
CC#Cc1cc(C)nc(Nc2ccccc2)n1,AC50,DIO3 (gene 1735),3.73 µM (active)
same,outcome,[2],inactive
same,outcome,[1],inactive
c1cc2ccc3cccc4ccc(c1)c2c34,outcome,[3],inactive
same,outcome,[4],inactive
same,outcome,[5],inactive
same,outcome,[6],inactive
same,outcome,[7],inactive
same,AC50,[8],50 µM (active)
ClC1=C(Cl)[C@]2(Cl)[C@@H]3[C@@H](Cl)[C@H]4O[C@H]4[C@@H]3C1(Cl)C2(Cl)Cl,AC50,[3],26.1 µM (active)
same,AC50,[4],22.5 µM (active)
same,outcome,[2],inactive
same,AC50,[5],23.9 µM (active)
same,outcome,[1],inactive
same,outcome,[6],inactive
same,AC50,[7],27.5 µM (active)
same,outcome,[9],inactive
same,AC50,[10],3.36 µM (active)
same,AC50,[11],16.6 µM (active)
same,AC50,[12],16 µM (active)
same,AC50,[13],4.05 µM (active)
same,AC50,[14],8.58 µM (active)
same,AC50,[15],9.03 µM (active)
O=C(N[C@H]1CN2CCC1CC2)c1cc2ccoc2cn1,outcome,[1],inactive
ClC(Cl)=C(c1ccc(Cl)cc1)c1ccc(Cl)cc1,AC50,[3],3.83 µM (active)
same,AC50,[4],5.14 µM (active)
same,outcome,[2],inactive
same,AC50,[5],6.02 µM (active)
same,outcome,[1],inactive
same,AC50,[6],2190 nM (active)
same,AC50,[7],3.9 µM (active)
CCCCCCCCCC[N+](C)(C)CCCCCCCCCC,AC50,DIO3 (gene 1735),3.56 µM (active)
same,AC50,[2],20 µM (active)
same,AC50,[1],31.3 µM (active)
ClC1=C(Cl)[C@]2(Cl)[C@@H]3[C@H]4C[C@H]([C@@H]5O[C@H]45)[C@@H]3[C@@]1(Cl)C2(Cl)Cl,outcome,[3],inactive
same,outcome,[4],inactive
same,outcome,[2],inactive
same,outcome,[6],inactive
same,outcome,[7],inactive
O=C(O)C(F)(F)C(F)(F)C(F)(F)C(F)(F)C(F)(F)C(F)(F)C(F)(F)C(F)(F)F,outcome,[3],inactive
same,outcome,[4],inactive
same,outcome,[6],inactive
same,outcome,[7],inactive
COc1ccc(O)c(C(C)(C)C)c1,outcome,[3],inactive
same,outcome,[4],inactive
same,outcome,[2],inactive
same,outcome,[1],inactive
same,outcome,[6],inactive
same,outcome,[7],inactive
same,outcome,[9],inactive
same,outcome,[10],inactive
same,outcome,[11],inactive
same,outcome,[12],inactive
same,outcome,[13],inactive
same,outcome,[14],inactive
same,outcome,[15],inactive
CO/C=C(/C(=O)OC)c1ccccc1COc1cccc(C(F)(F)F)n1,AC50,[3],245 nM (active) and 751 nM (active)
same,AC50,[4],122 nM (active) and 665 nM (active)
same,outcome,[2],inactive
same,AC50,[5],856 nM (active) and 1.12 µM (active)
same,outcome,[1],inactive
same,AC50,[6],183 nM (active) and 312 nM (active)
same,AC50,[7],244 nM (active) and 459 nM (active)
same,outcome,[16],inactive
same,outcome,[17],inactive
same,AC50,[18],12.6 µM (active)
same,AC50,[19],25.3 µM (active)
same,AC50,[9],1.09 µM (active)
same,AC50,[10],1.16 µM (active)
same,AC50,[11],1.55 µM (active)
same,AC50,[12],1.43 µM (active)
same,AC50,[13],0.731 µM (active)
same,AC50,[14],0.688 µM (active)
same,AC50,[15],0.871 µM (active)
O=S(=O)(O)C(F)(F)C(F)(F)C(F)(F)C(F)(F)C(F)(F)C(F)(F)F,outcome,[3],inactive
same,outcome,[4],inactive
same,outcome,[5],inactive
same,outcome,[6],inactive
same,outcome,[7],inactive
same,outcome,[16],inactive
same,outcome,[17],inactive
same,outcome,[18],inactive
same,outcome,[19],inactive
same,outcome,[9],inactive
same,outcome,[10],inactive
same,outcome,[11],inactive
same,outcome,[12],inactive
same,outcome,[13],inactive
same,outcome,[14],inactive
same,outcome,[15],inactive
Clc1ccc(C(Cl)(Cl)Cl)cc1,AC50,DIO3 (gene 1735),73.1 µM (active)
same,outcome,[2],inactive
same,outcome,[1],inactive
